What all share (assay): DAPPL (digital affinity profiling via proximity ligation, sequencing); 10 mM Tris-HCl pH 7.5, 50 mM NaCl, 1 mM DTT, 4% glycerol, room temperature, 30 min; GST-TFs on glutathione beads, 16-mer random dsDNA library, 0.1% formaldehyde crosslink after washing; high values mean tight binding
In one experiment the target is T1, FLI1 (Homo sapiens, UniProt Q01543 1-452).
T1 sequence: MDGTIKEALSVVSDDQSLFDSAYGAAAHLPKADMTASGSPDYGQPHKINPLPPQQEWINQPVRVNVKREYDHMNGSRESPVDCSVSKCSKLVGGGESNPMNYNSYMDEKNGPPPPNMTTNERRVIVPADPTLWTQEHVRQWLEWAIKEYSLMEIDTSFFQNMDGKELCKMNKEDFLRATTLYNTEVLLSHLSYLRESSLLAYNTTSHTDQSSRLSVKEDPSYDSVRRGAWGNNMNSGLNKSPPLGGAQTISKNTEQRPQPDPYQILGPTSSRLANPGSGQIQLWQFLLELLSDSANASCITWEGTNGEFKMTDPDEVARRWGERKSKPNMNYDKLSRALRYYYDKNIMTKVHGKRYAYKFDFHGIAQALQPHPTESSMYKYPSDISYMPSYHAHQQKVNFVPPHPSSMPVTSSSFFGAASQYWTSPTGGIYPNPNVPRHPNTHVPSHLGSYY
To be noted: protein: recombinant; tags: N-terminal GST; dsDNA, one strand shown. In outline:
(§1)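 After expression in yeast as GST fusions, human transcription factors were bound to glutathione beads, DNA-barcoded and mixed with a tag-only sample. The pools were incubated with 200 nmole of a 16-mer random double-stranded DNA library in Tris/NaCl/DTT/glycerol buffer (30 min, room temperature), washed and crosslinked with 0.1% formaldehyde. Proximity ligation with BsaI/T4 ligase ran for 1 h at 37 °C, before PCR amplification and sequencing on an Illumina NextSeq500. Binding signal is a hexamer's read frequency for a factor divided by its frequency for the tag-only sample.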

In a further experiment the target is T2, ELK1 (Homo sapiens, UniProt P19419 1-428).
T2 sequence: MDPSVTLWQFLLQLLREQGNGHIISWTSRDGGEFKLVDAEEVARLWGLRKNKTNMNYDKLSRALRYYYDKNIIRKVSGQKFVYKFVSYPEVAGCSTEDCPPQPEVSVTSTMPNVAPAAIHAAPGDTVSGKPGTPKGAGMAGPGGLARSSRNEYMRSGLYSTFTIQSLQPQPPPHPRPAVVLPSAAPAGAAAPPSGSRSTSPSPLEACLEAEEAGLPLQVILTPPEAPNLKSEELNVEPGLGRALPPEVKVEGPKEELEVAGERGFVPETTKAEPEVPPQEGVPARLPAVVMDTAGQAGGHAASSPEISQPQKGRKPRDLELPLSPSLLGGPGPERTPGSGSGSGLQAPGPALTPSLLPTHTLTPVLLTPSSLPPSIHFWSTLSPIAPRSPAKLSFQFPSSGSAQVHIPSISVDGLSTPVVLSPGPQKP
To be noted: protein: recombinant; tags: N-terminal GST; dsDNA, one strand shown. In outline:
as §1

A further experiment addresses T3, GABPA (Homo sapiens, UniProt Q06546 1-454).
T3 sequence: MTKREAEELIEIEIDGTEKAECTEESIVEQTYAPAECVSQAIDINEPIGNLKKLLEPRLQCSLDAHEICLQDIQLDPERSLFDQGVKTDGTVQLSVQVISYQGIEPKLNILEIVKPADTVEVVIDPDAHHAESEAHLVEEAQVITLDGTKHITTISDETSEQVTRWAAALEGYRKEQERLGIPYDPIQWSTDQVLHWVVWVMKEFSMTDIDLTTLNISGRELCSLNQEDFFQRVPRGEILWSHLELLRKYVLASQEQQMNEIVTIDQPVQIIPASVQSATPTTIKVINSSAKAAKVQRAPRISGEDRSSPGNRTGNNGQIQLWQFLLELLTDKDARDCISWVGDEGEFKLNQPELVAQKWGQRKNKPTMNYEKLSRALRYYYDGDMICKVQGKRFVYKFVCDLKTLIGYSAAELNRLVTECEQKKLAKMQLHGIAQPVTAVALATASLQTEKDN
To be noted: protein: recombinant; tags: N-terminal GST; dsDNA, one strand shown. The method in brief: as §1

The target of another experiment is T4, ERG (Homo sapiens, UniProt P11308 1-479).
T4 sequence: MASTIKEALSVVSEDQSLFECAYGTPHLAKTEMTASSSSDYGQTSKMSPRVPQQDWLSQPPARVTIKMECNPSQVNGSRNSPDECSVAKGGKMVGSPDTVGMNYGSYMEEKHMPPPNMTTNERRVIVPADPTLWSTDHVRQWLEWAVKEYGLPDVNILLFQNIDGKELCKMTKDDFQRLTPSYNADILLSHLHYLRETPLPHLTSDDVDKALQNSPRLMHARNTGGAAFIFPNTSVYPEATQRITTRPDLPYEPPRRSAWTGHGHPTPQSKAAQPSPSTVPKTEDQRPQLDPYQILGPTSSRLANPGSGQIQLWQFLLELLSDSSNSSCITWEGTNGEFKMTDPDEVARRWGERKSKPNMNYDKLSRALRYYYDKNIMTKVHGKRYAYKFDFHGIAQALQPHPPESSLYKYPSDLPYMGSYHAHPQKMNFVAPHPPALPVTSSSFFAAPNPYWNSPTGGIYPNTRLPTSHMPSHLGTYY
The note with it: protein: recombinant; tags: N-terminal GST; dsDNA, one strand shown. The method in brief:
as §1

For another experiment, the target named is ELF1 (Homo sapiens, UniProt P32519 1-619). To be noted: protein: recombinant; tags: N-terminal GST; dsDNA, one strand shown. In outline:
as §1

A further experiment deals with T5, EHF (Homo sapiens, UniProt Q9NZC4 1-300).
T5 sequence: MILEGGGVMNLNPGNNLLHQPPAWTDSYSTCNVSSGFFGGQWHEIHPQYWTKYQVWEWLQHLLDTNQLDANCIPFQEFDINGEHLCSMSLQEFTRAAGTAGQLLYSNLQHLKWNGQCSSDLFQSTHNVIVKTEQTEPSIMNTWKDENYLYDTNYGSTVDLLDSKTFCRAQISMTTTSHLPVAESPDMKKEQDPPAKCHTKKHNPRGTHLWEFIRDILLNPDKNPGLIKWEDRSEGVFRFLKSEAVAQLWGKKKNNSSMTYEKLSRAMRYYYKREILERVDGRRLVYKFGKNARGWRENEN
To be noted: protein: recombinant; tags: N-terminal GST; dsDNA, one strand shown. The method in brief: as §1

In another experiment the target is SPI1 (Homo sapiens, UniProt P17947 1-270). The note with it: protein: recombinant; tags: N-terminal GST; dsDNA, one strand shown. In outline:
as §1

For the next experiment, the target named is SPIB (Homo sapiens, UniProt Q01892 1-262). To be noted: protein: recombinant; tags: N-terminal GST; dsDNA, one strand shown. In outline:
as §1

For another experiment, the target named is T6, ELK3 (Homo sapiens, UniProt P41970 1-407).
T6 sequence: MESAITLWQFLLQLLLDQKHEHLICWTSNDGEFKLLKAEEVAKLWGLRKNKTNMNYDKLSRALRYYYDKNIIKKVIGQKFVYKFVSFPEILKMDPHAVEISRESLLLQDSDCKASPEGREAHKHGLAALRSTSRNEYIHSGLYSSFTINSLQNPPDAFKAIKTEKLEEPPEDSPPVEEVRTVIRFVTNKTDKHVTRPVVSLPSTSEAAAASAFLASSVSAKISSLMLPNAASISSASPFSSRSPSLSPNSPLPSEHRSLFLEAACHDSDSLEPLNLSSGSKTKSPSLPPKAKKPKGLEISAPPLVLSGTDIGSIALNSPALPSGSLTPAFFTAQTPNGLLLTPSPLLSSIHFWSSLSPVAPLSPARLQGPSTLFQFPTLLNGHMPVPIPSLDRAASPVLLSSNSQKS
The note with it: protein: recombinant; tags: N-terminal GST; dsDNA, one strand shown. In outline: as §1

In a further experiment the target is T7, FEV (Homo sapiens, UniProt Q99581 1-238).
T7 sequence: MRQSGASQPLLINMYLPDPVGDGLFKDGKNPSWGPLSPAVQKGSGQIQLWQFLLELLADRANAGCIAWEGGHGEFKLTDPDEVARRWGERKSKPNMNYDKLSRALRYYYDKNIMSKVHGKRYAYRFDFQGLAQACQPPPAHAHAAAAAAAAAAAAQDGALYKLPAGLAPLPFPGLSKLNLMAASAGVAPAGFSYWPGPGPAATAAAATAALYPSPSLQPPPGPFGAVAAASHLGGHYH
To be noted: protein: recombinant; tags: N-terminal GST; dsDNA, one strand shown. In outline:
as §1

In another experiment the target is ETV5 (Homo sapiens, UniProt P41161 1-510). The note with it: protein: recombinant; tags: N-terminal GST; dsDNA, one strand shown. The method in brief: as §1
In the next experiment the target is HSF1 (Homo sapiens, UniProt Q00613 1-529). The note with it: protein: recombinant; tags: N-terminal GST; chain copies: 3; dsDNA, one strand shown. The method in brief: as §1
For another experiment, the target named is T8, SPIC (Homo sapiens, UniProt Q8N5J4 1-248).
T8 sequence: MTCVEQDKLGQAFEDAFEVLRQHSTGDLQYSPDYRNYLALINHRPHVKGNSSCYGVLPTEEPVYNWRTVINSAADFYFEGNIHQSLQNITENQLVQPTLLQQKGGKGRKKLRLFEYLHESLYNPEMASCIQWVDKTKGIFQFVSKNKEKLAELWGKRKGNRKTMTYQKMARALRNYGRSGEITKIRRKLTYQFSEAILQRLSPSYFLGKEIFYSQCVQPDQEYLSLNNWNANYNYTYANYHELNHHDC
The note with it: protein: recombinant; tags: N-terminal GST; dsDNA, one strand shown. The method in brief: as §1

A further experiment addresses ELF4 (Homo sapiens, UniProt Q99607 1-663). To be noted: protein: recombinant; tags: N-terminal GST; dsDNA, one strand shown. The method in brief:
as §1

The target in a further experiment is T9, ELK4 (Homo sapiens, UniProt P28324-2 1-405).
T9 sequence: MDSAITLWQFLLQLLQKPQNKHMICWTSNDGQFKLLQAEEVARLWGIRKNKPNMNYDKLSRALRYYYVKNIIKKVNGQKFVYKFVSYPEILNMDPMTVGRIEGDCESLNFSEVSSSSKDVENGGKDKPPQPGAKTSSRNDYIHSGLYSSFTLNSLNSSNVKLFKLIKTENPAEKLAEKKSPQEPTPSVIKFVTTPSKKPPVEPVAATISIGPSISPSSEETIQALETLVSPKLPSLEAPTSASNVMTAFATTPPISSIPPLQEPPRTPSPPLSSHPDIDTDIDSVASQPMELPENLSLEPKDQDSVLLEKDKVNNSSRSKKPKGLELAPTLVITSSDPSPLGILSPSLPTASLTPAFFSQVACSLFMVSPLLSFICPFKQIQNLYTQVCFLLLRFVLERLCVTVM
To be noted: protein: recombinant; tags: N-terminal GST; dsDNA, one strand shown. In outline: as §1

Another experiment has as its target T10, ETV2 (Homo sapiens, UniProt O00321 1-342).
T10 sequence: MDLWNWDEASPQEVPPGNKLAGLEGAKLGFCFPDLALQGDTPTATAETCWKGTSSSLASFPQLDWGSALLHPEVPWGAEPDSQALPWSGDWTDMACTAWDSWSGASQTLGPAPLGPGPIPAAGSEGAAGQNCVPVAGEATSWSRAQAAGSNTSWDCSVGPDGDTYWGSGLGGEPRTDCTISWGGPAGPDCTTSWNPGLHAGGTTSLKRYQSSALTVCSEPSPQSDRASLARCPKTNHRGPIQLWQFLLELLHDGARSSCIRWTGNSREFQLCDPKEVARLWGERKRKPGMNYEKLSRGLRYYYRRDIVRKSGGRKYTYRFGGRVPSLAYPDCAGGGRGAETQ
To be noted: protein: recombinant; tags: N-terminal GST; dsDNA, one strand shown. In outline: as §1

The next experiment addresses T11, ELF3 (Homo sapiens, UniProt P78545 1-371).
T11 sequence: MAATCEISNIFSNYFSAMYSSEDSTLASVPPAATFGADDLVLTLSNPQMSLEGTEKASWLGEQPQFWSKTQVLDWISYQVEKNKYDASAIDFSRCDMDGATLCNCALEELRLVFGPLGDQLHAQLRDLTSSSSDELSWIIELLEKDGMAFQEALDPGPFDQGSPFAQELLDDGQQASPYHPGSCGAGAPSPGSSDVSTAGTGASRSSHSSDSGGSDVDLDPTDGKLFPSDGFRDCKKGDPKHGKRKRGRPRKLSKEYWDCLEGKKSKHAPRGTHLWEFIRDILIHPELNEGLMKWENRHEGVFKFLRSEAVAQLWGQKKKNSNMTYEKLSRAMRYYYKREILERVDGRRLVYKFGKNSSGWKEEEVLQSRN
The note with it: protein: recombinant; tags: N-terminal GST; dsDNA, one strand shown. The method in brief: as §1

A further experiment deals with ETV1 (Homo sapiens, UniProt P50549 1-477). The note with it: protein: recombinant; tags: N-terminal GST; dsDNA, one strand shown. The method in brief: as §1
Sequence of ETV1 (P50549 whole entry): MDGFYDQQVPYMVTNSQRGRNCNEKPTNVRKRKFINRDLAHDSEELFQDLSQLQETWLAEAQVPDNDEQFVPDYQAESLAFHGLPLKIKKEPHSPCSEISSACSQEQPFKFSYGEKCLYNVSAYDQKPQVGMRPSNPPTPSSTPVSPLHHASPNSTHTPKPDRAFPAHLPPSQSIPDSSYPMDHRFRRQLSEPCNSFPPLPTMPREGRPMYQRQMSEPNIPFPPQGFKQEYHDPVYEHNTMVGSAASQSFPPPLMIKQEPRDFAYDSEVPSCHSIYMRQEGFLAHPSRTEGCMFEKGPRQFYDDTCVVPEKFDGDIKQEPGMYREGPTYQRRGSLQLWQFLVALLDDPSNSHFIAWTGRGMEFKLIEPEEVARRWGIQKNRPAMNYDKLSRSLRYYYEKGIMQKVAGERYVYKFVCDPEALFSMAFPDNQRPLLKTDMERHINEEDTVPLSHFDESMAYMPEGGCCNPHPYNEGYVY

Sequence of SPIB (Q01892 whole entry): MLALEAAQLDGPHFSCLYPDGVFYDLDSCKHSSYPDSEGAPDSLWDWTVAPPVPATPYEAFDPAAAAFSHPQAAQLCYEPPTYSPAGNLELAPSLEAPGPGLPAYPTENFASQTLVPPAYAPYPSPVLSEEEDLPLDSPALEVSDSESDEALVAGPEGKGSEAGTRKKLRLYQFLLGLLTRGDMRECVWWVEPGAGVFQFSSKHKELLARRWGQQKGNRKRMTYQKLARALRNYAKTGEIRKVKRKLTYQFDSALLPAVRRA
Sequence of ETV5 (P41161 whole entry): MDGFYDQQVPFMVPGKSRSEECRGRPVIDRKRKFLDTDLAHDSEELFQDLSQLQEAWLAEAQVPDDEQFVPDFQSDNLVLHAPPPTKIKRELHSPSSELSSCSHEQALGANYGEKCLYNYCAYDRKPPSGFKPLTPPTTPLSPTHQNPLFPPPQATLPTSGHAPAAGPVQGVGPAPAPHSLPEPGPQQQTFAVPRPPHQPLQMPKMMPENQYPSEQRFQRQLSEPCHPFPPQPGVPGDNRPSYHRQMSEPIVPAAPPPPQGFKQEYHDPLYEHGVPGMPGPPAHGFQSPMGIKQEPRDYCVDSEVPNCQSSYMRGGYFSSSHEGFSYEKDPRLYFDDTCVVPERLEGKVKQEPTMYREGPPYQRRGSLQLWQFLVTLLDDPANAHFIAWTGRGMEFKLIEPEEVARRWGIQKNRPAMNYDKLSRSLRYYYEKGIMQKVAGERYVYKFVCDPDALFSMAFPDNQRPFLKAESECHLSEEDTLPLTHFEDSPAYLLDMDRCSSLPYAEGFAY
Sequence of ELF4 (Q99607 whole entry): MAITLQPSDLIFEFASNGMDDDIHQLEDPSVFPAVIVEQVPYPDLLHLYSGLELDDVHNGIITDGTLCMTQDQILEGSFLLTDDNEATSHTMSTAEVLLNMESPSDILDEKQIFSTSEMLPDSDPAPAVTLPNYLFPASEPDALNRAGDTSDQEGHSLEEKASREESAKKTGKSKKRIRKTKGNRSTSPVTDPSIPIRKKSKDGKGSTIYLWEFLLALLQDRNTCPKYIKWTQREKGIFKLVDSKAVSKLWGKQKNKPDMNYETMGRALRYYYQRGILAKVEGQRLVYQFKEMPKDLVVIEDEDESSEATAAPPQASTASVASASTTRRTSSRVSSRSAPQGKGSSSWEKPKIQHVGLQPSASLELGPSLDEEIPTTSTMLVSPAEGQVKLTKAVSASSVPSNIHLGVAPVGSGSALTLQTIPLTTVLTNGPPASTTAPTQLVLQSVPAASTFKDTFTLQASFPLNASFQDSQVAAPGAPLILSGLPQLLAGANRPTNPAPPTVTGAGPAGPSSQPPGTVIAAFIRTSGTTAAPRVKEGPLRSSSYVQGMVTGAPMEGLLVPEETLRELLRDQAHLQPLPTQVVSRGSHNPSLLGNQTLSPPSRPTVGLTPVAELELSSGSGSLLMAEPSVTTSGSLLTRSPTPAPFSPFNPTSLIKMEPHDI
Sequence of ELF1 (P32519 whole entry): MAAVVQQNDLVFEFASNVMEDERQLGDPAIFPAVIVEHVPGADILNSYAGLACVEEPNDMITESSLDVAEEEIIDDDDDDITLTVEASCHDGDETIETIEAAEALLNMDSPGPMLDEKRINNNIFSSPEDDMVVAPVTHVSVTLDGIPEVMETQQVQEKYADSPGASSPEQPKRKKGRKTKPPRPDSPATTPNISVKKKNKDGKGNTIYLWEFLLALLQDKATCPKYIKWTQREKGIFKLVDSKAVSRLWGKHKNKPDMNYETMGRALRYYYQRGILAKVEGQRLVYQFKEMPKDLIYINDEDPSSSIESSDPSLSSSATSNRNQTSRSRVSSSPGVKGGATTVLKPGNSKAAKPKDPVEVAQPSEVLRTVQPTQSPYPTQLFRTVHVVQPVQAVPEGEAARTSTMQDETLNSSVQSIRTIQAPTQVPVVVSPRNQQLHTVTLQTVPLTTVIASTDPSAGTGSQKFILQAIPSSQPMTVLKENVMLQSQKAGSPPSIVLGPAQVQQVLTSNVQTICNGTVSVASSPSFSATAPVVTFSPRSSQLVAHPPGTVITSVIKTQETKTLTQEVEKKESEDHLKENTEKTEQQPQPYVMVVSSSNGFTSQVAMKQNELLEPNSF
Sequence of HSF1 (Q00613 whole entry): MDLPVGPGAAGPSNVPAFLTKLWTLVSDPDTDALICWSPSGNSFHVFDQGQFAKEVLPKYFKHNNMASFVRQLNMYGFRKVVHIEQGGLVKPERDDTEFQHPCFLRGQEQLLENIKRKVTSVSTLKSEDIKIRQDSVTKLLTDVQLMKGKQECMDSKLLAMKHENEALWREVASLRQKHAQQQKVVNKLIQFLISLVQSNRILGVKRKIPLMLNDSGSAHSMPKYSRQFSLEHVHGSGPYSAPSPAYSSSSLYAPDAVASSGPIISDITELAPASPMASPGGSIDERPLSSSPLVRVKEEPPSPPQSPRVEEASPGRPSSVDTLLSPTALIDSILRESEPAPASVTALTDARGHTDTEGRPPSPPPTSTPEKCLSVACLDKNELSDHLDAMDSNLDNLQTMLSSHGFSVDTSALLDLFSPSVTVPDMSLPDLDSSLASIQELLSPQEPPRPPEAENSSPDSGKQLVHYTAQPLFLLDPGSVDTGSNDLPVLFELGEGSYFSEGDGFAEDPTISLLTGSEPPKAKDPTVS

For GTTCAC, the binding signal with FLI1 was 1.23 fold enrichment (6-mer frequency, TF over GST control); with ELK1, 1.23 fold enrichment (6-mer frequency, TF over GST control); with GABPA, 1.32 fold enrichment (6-mer frequency, TF over GST control); with ERG, 1.21 fold enrichment (6-mer frequency, TF over GST control); in the experiment with ELF1, 1.16 fold enrichment (6-mer frequency, TF over GST control); with EHF, 1.13 fold enrichment (6-mer frequency, TF over GST control). For the same sequence, the binding signal in the experiment with SPI1 was 1.18 fold enrichment (6-mer frequency, TF over GST control); in the experiment with SPIB it was 1.19 fold enrichment (6-mer frequency, TF over GST control); with ELK3, 1.18 fold enrichment (6-mer frequency, TF over GST control); with FEV, 1.3 fold enrichment (6-mer frequency, TF over GST control); with ETV5 it was 1.2 fold enrichment (6-mer frequency, TF over GST control); with HSF1, 1.06 fold enrichment (6-mer frequency, TF over GST control). The binding signal with SPIC is 1.09 fold enrichment (6-mer frequency, TF over GST control); with ELF4 it was 1.25 fold enrichment (6-mer frequency, TF over GST control); in the experiment with ELK4 it was 1.29 fold enrichment (6-mer frequency, TF over GST control); with ETV2, 1.22 fold enrichment (6-mer frequency, TF over GST control); with ELF3, 1.12 fold enrichment (6-mer frequency, TF over GST control); with ETV1, 1.19 fold enrichment (6-mer frequency, TF over GST control).

Values taken from PMC7862700, “An all-to-all approach to the identification of sequence-specific readers for epigenetic DNA modifications on cytosine”.
